The sample as a whole holds a higher share of hits than the screen did.
DUX4 inh: blocks DUX4-driven transcriptional activation. 293T-iDUX4 ZSCAN4-Gaussia luciferase reporter, 24 h; stronger effect = lower value. activity change, negative = inhibition, % (no concentration beside the values). hit rate 0.8% among 37,000. AID 1224904;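 active = mean inhibition of at least 10% in the main channel, exceeding the control channel by a set limit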
Large screens that a line does not name were inactive; ! = a repeat was not active.

COc1ccc2c3c(n(C)c2c1)[C@H](CO)N(C(=O)CN(C)C)CC31CN(Cc2cccnc2)C1	none
COc1cccc(CN2CCCCN3[C@@H](CO)[C@@H](c4ccc(C#Cc5cccnc5)cc4)[C@@H]3C2)c1	DUX4 inh -36
COc1ccccc1-c1ccc(C2[C@@H]3CN(C(=O)c4cccnc4)C[C@H]2N3)cc1 (some centres undefined)	none
CC(C)NC(=O)N1CC[C@H]2[C@@H]1c1cc(C#Cc3cccnc3)ccc1N(C)[C@H]2CO	none
CN(C)C(=O)c1ccc(-c2ccc(C3[C@@H]4CN(Cc5cccnc5)C[C@H]3N4)cc2)cc1 (some centres undefined)	none
C[C@@H]1CN([C@H](C)CO)C(=O)c2c(c3ccccc3n2C)-c2ccccc2CO[C@@H]1CN(C)S(C)(=O)=O	none
CCCC(=O)Nc1ccc2c(c1)C(=O)N(C)[C@H]1CC[C@H](CC(=O)Nc3ccc(F)cc3)O[C@@H]1CO2	none
CN(C)CC(=O)Nc1ccc2c(c1)[C@H]1C[C@@H](CC(=O)NC3CCCCC3)O[C@@H](CO)[C@H]1O2	none
CCN(C[C@H]1N[C@H](CO)[C@@H]1c1ccc(-c2cccc(C#N)c2)cc1)C(C)=O	none
N#C[C@H]1[C@@H](c2ccccc2-c2ccccc2)[C@@H](CO)N1C(=O)Cc1cccnc1	none
O=C(Cc1ccccn1)N[C@@H]1CC[C@H](CCNS(=O)(=O)c2cccc(F)c2)O[C@H]1CO	none
COCC#Cc1ccc([C@@H]2[C@H](CO)N3CCCCN(S(=O)(=O)c4ccc(OC)cc4)C[C@@H]23)cc1	none
O=C(Cc1ccccc1)N1CC[C@@H]2[C@H](CO)Nc3ccc(C#Cc4cccc(F)c4)cc3[C@@H]21	DUX4 inh -19
COc1cccc(S(=O)(=O)N2C[C@H](O)COC[C@H]3O[C@@H](CC(=O)N4CCOCC4)CC[C@@H]32)c1	none
O=S(=O)(c1ccccc1)N1CCCCN2[C@@H](CO)[C@@H](c3ccc(C#CC4CCCC4)cc3)[C@@H]2C1	none
Cc1ccccc1-c1ccc(C2[C@@H]3CN(Cc4cccnc4)C[C@H]2N3)cc1 (some centres undefined)	DUX4 inh -24
CN1c2ccc(Br)cc2[C@H]2[C@H](CCN2C(=O)c2cccc(F)c2)[C@H]1CO	none
Cc1noc(C)c1NC(=O)N[C@@H]1CC[C@H](CC(=O)N2CCN(C)CC2)O[C@H]1CO	none
C[C@@H]1CN([C@H](C)CO)C(=O)c2c(c3ccccc3n2C)-c2ccccc2CO[C@H]1CN(C)S(=O)(=O)c1ccc(F)cc1	DUX4 inh -29
COc1ccc2c3c([nH]c2c1)[C@H](CO)N(Cc1cc(F)ccc1F)CC31CCN(C(=O)CN(C)C)CC1	none
C[C@H]1CN([C@@H](C)CO)C(=O)CCCn2nncc2CO[C@H]1CN(C)Cc1ccc(C(=O)O)cc1	none
CCCNC(=O)Nc1ccc2c(c1)C(=O)N(C)C[C@@H](OC)[C@H](C)CN[C@@H](C)CO2	none
O=S(=O)(c1ccccc1)N1CCCCN2[C@H](C1)[C@H](c1ccc(C#CC3CCCC3)cc1)[C@@H]2CO	DUX4 inh -26
CCCNC(=O)Nc1ccc2c(c1)C(=O)N(C)[C@H]1CC[C@H](CC(=O)O)O[C@H]1CO2	none
Cc1ccccc1-c1ccc(C2[C@@H]3CN(S(=O)(=O)c4ccccc4C)C[C@H]2N3)cc1 (some centres undefined)	DUX4 inh -36!
CCNC(=O)[C@H]1[C@H](CO)[C@H]2Cn3c(ccc(C4=CCCCC4)c3=O)[C@H]2N1Cc1ccc2c(c1)OCO2	none
C[C@H](CO)N1C[C@H](C)[C@@H](CN(C)S(=O)(=O)c2ccc(F)cc2)Oc2ccc(N(C)C)cc2C1=O	none
Cc1noc(C)c1NC(=O)Nc1ccc2c(c1)C(=O)N([C@H](C)CO)C[C@H](C)[C@H](CN(C)S(=O)(=O)c1cn(C)cn1)OCCCC[C@@H](C)O2	none
COc1ccc(S(=O)(=O)Nc2ccc3c(c2)C(=O)N([C@H](C)CO)C[C@H](C)[C@H](CN(C)C(=O)Nc2c(C)noc2C)OCCCC[C@H](C)O3)cc1	none
CN(C)C(=O)[C@H]1[C@H](CO)[C@H]2Cn3c(ccc(C4=CCCCC4)c3=O)[C@H]2N1Cc1ccc2c(c1)OCO2	none
CN1C(=O)c2cc(NC(=O)c3cc(F)cc(F)c3)ccc2OC[C@@H]2O[C@@H](CC(=O)O)CC[C@@H]21	none
COc1cccc(CN2CCCCN3[C@H](C2)[C@@H](c2ccc(C#Cc4cccnc4)cc2)[C@@H]3CO)c1	DUX4 inh -17
Cc1nn(C)cc1NC(=O)C[C@@H]1CC[C@@H]2[C@@H](COc3ccc(NC(=O)c4cccc(F)c4)cc3C(=O)N2C)O1	none
COCC#Cc1ccc([C@@H]2[C@@H](CO)N3CCCCN(Cc4cccnc4)C[C@H]23)cc1	none
Cc1ccc(-c2ccc([C@@H]3[C@@H](CO)N4CCCCN(S(=O)(=O)c5ccccc5C)C[C@H]34)cc2)cc1	DUX4 inh -25
O=C(c1ccc(F)cc1)N1CC[C@H]2[C@H](CO)Nc3ccc(C#Cc4ccccc4F)cc3[C@H]21	none
COc1ccc(NC(=O)N2C[C@@H]3N[C@H](C2)C3c2ccc(-c3cncnc3)cc2)cc1 (some centres undefined)	none
CC(C)(O)C#Cc1ccc([C@H]2[C@@H](CO)N3CCCCN(C(=O)c4ccc(F)cc4)C[C@@H]23)cc1	none
O=S(=O)(c1ccccc1)N1CCCCN2[C@H](CO)[C@H](c3ccc(C#CC4CCCC4)cc3)[C@@H]2C1	none
COc1ccccc1-c1ccc2n(c1=O)C[C@H]1[C@H](CO)[C@@H](C(=O)NCc3ccccn3)[C@@H]2N1C	none
O=C(C[C@@H]1C[C@@H]2c3cc(NC(=O)Nc4ccc(C(F)(F)F)cc4)ccc3O[C@@H]2[C@H](CO)O1)NC1CCCCC1	none
COc1ccc2c3c([nH]c2c1)[C@@H](CO)N(C(=O)C1CCCCC1)CC31CCN(S(C)(=O)=O)CC1	none
C/C=C/c1ccccc1[C@@H]1[C@H](C#N)N(C(=O)CN2CCOCC2)[C@H]1CO	none
Cc1ccc(S(=O)(=O)Nc2ccc3c(c2)C(=O)N([C@H](C)CO)C[C@@H](C)[C@@H](CN(C)Cc2ccc4c(c2)OCO4)OCCCC[C@@H](C)O3)cc1	none
O=C(C1CC1)N1CCCCN2[C@H](C1)[C@@H](c1ccc(C#CC3CCCC3)cc1)[C@@H]2CO	DUX4 inh -24
COCC(=O)NC[C@H]1N[C@H](CO)[C@@H]1c1ccc(C#CC2CCCCC2)cc1	none
COc1cccc(C(=O)Nc2ccc3c(c2)C(=O)N(C)[C@H]2CC[C@@H](CC(=O)NCc4ccccc4F)O[C@H]2CO3)c1	none
COc1cccc(NC(=O)N2C[C@H](O)COC[C@@H]3O[C@H](CC(=O)NCc4ccccc4F)CC[C@H]32)c1	none
COc1ccc(C#Cc2ccc3c(c2)[C@@H]2[C@@H](CCN2C(=O)c2ccccc2F)[C@H](CO)N3C)cc1	none
COc1ccc2c3c([nH]c2c1)[C@H](CO)N(Cc1cc(F)ccc1F)CC31CN(C(=O)C2CCC2)C1	DUX4 inh -74
O=S(=O)(c1ccccc1)N1C[C@H]2[C@@H](c3ccccc31)[C@@H](CO)N2Cc1ccccc1	none
COc1ccc(NC(=O)Nc2ccc3c(c2)[C@@H]2C[C@@H](CC(=O)NCc4ccccn4)O[C@H](CO)[C@@H]2O3)cc1	none
O=S(=O)(c1ccccc1)N1CCCCN2[C@H](CO)[C@H](c3ccc(C#Cc4cccnc4)cc3)[C@@H]2C1	DUX4 inh -56
COc1ccc(S(=O)(=O)N(C)C[C@@H]2OCc3ccccc3-c3ccccc3C(=O)N([C@H](C)CO)C[C@H]2C)cc1	none
Cc1ccccc1-c1ccc(C2[C@@H]3CN(S(=O)(=O)c4ccccc4)C[C@H]2N3)cc1 (some centres undefined)	DUX4 inh -50!
O=C(c1ccc(F)cc1)N1CC[C@@H]2[C@H](CO)Nc3ccc(C#CC4CC4)cc3[C@@H]21	none
COCC(=O)N1CC2(C1)CN(Cc1ccccc1Cl)[C@H](CO)c1[nH]c3cc(OC)ccc3c12	none
